Key:
[1] = biological target: Tyrosine-protein kinase Fer (Homo sapiens) (UniProt P16591); conditions: at 1 µM
[2] = biological target: Tyrosine-protein kinase Fes/Fps (Homo sapiens) (UniProt P07332); conditions: at 0.1 µM
[3] = biological target: Tyrosine-protein kinase Fes/Fps (Homo sapiens) (UniProt P07332); conditions: at 1 µM
[4] = biological target: Fibroblast growth factor receptor 1 (Homo sapiens) (UniProt P11362); conditions: at 0.1 µM
[5] = biological target: Fibroblast growth factor receptor 1 (Homo sapiens) (UniProt P11362); conditions: at 1 µM
[6] = biological target: Fibroblast growth factor receptor 2 (Homo sapiens) (UniProt P21802); conditions: at 0.1 µM
[7] = biological target: Fibroblast growth factor receptor 2 (Homo sapiens) (UniProt P21802); conditions: at 1 µM
[8] = biological target: Fibroblast growth factor receptor 3 (Homo sapiens) (UniProt P22607); conditions: at 0.1 µM
[9] = biological target: Fibroblast growth factor receptor 3 (Homo sapiens) (UniProt P22607); conditions: at 1 µM
[10] = biological target: Fibroblast growth factor receptor 4 (Homo sapiens) (UniProt P22455); conditions: at 0.1 µM
[11] = biological target: Fibroblast growth factor receptor 4 (Homo sapiens) (UniProt P22455); conditions: at 1 µM
[12] = biological target: Tyrosine-protein kinase Fgr (Homo sapiens) (UniProt P09769); conditions: at 0.1 µM
[13] = biological target: Tyrosine-protein kinase Fgr (Homo sapiens) (UniProt P09769); conditions: at 1 µM
[14] = biological target: Vascular endothelial growth factor receptor 1 (Homo sapiens) (UniProt P17948); conditions: at 0.1 µM
[15] = biological target: Vascular endothelial growth factor receptor 1 (Homo sapiens) (UniProt P17948); conditions: at 1 µM
[16] = biological target: Receptor-type tyrosine-protein kinase FLT3 (Homo sapiens) (UniProt P36888); conditions: at 0.1 µM
[17] = biological target: Receptor-type tyrosine-protein kinase FLT3 (Homo sapiens) (UniProt P36888); conditions: at 1 µM
[18] = system: T1, Receptor-type tyrosine-protein kinase FLT3 (Homo sapiens), P36888 [D835Y]; conditions: at 0.1 µM
T1 sequence (whole entry): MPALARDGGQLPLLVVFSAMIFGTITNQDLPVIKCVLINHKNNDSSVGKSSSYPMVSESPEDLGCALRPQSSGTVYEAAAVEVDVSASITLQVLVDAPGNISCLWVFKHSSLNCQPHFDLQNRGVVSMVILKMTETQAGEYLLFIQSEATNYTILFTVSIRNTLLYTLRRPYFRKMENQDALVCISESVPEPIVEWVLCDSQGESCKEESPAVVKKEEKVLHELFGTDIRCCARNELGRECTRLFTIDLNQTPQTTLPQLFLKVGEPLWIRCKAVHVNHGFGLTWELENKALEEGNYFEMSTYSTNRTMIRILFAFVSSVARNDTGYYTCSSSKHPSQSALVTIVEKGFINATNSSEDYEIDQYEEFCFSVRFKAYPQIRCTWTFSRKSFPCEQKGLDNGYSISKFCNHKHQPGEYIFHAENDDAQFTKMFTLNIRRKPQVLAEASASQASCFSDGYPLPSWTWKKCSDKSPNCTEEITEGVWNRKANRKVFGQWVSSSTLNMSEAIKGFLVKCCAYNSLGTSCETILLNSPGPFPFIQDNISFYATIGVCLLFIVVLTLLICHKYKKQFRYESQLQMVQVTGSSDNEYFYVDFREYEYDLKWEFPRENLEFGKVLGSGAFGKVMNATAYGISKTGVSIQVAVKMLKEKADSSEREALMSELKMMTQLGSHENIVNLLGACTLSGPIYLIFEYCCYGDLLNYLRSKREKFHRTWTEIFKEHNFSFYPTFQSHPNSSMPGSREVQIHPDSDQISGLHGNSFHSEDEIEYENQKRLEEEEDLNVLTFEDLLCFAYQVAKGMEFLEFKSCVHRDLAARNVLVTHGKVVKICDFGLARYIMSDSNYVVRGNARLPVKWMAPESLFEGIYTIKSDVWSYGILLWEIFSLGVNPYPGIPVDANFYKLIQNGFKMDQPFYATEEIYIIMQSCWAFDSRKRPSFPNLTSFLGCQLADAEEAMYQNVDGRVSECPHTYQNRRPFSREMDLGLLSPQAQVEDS

[19] = biological target: Non-receptor tyrosine-protein kinase TYK2 (Homo sapiens) (UniProt P29597); conditions: at 1 µM;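 also: values are mean percent inhibition of TYK2 kinase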
[20] = biological target: T2, Tyrosine-protein kinase receptor TYRO3 (Homo sapiens) (UniProt Q06418); conditions: at 0.1 µM;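 also: reported percentages are averaged inhibition values of TYRO3 kinase activity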
T2 sequence (whole entry): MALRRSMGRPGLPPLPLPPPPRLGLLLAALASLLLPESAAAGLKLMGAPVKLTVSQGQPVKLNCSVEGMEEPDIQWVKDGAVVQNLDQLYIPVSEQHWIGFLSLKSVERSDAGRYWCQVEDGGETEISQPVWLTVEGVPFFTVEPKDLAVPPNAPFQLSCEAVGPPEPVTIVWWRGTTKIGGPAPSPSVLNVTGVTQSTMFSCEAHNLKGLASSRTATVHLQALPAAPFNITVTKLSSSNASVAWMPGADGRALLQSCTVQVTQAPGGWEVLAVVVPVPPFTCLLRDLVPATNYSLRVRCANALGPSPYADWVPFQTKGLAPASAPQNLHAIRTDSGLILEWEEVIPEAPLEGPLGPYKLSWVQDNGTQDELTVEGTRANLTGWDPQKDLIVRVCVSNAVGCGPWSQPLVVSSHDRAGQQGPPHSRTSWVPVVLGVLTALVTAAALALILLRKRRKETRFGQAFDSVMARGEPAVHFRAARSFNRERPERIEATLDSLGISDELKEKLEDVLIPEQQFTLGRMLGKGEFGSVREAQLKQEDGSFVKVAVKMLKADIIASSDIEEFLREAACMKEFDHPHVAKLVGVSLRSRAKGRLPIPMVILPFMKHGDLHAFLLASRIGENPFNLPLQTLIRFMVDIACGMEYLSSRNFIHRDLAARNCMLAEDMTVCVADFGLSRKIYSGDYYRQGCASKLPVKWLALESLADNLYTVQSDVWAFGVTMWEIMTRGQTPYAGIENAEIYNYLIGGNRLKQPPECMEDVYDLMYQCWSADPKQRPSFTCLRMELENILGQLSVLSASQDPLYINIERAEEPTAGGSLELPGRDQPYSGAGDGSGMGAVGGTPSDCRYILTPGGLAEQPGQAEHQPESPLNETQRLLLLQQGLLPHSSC

Sequence of Vascular endothelial growth factor receptor 1 (Homo sapiens) (P17948 whole entry): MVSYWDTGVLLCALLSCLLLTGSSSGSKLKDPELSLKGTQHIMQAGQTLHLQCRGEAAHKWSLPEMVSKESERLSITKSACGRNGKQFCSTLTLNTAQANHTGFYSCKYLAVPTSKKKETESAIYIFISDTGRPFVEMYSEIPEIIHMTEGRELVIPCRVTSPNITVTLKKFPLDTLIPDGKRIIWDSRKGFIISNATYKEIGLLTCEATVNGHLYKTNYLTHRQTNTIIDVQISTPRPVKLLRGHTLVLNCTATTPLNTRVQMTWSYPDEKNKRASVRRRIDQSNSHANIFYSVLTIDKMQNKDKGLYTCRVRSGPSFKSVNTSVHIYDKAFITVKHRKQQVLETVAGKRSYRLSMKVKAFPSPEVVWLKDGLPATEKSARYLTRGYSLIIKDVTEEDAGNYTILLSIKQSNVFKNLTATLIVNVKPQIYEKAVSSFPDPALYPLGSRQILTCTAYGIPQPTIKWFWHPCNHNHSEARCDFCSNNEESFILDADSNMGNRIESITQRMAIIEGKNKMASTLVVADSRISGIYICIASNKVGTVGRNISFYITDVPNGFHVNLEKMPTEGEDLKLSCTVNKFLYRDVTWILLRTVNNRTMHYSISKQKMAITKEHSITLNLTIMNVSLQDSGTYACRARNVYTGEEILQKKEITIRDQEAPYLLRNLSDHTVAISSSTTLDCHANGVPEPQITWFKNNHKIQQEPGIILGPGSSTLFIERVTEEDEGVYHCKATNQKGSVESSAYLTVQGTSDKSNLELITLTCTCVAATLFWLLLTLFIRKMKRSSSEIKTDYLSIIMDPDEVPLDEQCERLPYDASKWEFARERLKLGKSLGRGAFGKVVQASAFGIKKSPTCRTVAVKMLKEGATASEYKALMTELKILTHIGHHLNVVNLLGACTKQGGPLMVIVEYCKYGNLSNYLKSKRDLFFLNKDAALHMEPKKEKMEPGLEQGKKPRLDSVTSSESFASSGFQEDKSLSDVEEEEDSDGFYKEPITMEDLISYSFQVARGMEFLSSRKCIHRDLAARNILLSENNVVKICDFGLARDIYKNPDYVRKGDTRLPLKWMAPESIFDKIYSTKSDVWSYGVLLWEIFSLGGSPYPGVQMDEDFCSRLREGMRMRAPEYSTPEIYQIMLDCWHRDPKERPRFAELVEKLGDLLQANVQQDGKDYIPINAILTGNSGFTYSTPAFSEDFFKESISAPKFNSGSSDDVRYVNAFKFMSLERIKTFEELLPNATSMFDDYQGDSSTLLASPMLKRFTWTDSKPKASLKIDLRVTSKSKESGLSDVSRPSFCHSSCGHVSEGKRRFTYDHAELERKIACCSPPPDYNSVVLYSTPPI
Sequence of Tyrosine-protein kinase Fer (Homo sapiens) (P16591 whole entry, looked up): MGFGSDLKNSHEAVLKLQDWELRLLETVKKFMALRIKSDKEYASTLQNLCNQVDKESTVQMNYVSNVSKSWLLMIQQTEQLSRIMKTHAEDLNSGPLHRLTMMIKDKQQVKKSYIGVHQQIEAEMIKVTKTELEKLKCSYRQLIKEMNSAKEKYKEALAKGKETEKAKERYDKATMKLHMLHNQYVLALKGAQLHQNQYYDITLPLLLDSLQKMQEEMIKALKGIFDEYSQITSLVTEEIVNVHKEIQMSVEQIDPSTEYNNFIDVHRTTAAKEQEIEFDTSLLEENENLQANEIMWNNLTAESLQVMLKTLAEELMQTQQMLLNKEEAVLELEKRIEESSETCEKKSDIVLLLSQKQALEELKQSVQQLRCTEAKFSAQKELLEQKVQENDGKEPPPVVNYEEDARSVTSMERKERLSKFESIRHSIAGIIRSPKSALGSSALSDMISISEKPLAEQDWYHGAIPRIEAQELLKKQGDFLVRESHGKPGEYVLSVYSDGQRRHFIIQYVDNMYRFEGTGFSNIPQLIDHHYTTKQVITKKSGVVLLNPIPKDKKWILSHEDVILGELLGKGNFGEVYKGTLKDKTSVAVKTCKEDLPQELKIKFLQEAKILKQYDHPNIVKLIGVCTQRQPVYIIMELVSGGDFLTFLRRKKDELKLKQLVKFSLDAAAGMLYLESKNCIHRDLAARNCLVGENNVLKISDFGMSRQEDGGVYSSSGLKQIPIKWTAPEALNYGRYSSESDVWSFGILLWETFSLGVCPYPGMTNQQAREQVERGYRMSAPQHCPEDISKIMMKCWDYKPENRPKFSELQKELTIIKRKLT
Sequence of Fibroblast growth factor receptor 3 (Homo sapiens) (P22607 23-806 limits assumed): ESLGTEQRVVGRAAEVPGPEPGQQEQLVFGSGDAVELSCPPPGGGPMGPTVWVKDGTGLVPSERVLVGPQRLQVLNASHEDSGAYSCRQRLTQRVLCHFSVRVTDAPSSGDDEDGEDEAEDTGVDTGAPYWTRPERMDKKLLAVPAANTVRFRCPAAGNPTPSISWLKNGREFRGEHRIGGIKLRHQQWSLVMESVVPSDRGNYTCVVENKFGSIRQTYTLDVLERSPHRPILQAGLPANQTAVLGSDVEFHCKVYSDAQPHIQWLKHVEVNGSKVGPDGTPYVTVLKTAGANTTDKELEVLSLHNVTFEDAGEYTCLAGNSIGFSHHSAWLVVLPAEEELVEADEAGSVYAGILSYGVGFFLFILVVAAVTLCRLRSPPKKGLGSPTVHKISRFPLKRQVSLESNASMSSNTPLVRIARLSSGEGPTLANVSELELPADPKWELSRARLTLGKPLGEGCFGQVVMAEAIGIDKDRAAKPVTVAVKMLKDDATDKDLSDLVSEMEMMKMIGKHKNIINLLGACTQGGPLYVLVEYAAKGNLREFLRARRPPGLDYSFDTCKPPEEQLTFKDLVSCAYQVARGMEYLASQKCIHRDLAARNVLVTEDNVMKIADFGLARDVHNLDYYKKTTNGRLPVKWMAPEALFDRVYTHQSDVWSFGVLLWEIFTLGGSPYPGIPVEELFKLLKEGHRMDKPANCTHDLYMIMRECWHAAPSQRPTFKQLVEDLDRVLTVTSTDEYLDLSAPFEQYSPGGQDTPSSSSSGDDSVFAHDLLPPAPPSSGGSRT
Sequence of Tyrosine-protein kinase Fgr (Homo sapiens) (P09769 2-529 limits assumed): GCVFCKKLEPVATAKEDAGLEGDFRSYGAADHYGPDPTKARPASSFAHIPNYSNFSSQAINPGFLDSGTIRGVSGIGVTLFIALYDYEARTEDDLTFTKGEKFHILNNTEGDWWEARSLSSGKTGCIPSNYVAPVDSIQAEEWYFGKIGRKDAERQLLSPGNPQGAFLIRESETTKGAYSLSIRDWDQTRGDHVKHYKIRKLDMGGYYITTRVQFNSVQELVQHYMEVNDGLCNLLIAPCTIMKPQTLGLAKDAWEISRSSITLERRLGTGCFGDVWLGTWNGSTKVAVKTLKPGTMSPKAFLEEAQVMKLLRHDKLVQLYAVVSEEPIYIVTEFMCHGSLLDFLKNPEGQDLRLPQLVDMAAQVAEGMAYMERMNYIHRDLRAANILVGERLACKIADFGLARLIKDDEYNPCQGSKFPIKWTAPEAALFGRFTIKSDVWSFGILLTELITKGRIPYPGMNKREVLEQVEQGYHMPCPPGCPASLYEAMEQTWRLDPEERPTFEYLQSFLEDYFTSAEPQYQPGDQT
Sequence of Fibroblast growth factor receptor 4 (Homo sapiens) (P22455 22-802 limits assumed): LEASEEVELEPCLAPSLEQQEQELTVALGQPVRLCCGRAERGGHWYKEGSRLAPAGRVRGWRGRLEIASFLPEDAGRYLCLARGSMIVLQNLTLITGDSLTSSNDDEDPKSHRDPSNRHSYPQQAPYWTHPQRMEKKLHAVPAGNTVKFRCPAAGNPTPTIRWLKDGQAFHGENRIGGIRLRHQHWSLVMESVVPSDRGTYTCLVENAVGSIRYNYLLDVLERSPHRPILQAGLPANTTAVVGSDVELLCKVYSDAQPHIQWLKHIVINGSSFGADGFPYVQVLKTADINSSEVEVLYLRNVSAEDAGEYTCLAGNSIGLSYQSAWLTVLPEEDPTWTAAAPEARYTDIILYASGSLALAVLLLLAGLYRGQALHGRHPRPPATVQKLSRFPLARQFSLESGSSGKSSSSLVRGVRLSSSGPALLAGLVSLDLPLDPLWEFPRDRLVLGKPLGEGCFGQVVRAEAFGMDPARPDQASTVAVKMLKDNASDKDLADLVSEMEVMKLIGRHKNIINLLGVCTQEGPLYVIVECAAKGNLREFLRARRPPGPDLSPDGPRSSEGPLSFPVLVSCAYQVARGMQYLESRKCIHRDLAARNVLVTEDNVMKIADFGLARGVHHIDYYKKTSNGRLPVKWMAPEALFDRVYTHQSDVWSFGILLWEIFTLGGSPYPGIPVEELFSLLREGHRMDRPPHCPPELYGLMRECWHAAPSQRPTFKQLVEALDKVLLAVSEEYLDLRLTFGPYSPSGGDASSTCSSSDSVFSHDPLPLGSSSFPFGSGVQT
Sequence of Tyrosine-protein kinase Fes/Fps (Homo sapiens) (P07332 whole entry): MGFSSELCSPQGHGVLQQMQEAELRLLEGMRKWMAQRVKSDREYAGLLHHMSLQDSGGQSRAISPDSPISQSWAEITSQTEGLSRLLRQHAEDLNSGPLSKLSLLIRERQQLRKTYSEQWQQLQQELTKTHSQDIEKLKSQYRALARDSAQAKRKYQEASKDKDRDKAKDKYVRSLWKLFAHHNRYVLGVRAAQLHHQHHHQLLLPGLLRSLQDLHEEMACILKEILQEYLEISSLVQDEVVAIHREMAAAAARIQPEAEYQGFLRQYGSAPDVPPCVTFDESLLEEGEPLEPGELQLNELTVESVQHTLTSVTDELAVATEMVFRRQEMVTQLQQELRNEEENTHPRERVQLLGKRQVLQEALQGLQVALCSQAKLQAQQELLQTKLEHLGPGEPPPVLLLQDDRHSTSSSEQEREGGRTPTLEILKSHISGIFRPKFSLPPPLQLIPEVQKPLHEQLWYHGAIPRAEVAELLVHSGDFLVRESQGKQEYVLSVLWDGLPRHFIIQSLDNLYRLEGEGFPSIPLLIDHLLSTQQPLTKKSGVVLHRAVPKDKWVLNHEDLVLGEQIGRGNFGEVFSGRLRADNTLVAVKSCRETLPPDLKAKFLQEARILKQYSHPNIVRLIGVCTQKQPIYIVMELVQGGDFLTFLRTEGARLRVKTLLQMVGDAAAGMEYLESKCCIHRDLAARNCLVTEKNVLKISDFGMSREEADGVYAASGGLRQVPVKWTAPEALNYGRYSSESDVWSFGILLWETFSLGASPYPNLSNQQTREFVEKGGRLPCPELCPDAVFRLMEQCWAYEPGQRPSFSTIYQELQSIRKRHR

SMILES	inhibition [1] [%]	inhibition [2] [%]	inhibition [3] [%]	inhibition [4] [%]	inhibition [5] [%]	inhibition [6] [%]	inhibition [7] [%]	inhibition [8] [%]	inhibition [9] [%]	inhibition [10] [%]	inhibition [11] [%]	inhibition [12] [%]	inhibition [13] [%]	inhibition [14] [%]	inhibition [15] [%]	inhibition [16] [%]	inhibition [17] [%]	inhibition [18] [%]	inhibition [19] [%]	inhibition [20] [%]
COc1cc2c(cc1Nc1nc(Nc3ccsc3C(N)=O)c3cc[nH]c3n1)N(C(=O)CN(C)C)CCC2	81.6	77.9	86.8	-0.88	-1.8	1.41	0.97	0.66	2.61	-1.12	1.79	7.89	10.7	-1.61	1.49	-1.64	1.45	-8.75	-1.13	
COc1cccc(-n2ncc3c(N/N=C/c4ccncc4)ncnc32)c1	11.7	3.38	5.85	4.8	8.02	4.98	14.5	7.39	11.9	1.99	7.56	29	70	1.64	27.6	7.06	28.3	11.5	0.71	8.97
CCn1c(-c2nonc2N)nc2c(C#CC(C)(C)O)ncc(OCC3CCNCC3)c21	6.84	2.17	4.04	-2.34	-0.27	-1.71	3.89	1.17	-1.22	-6.83	-3.68	5.04	4.9	2.92	23.5	-0.18	4.4	3.83	1.52	2.77
CCn1c(-c2nonc2N)nc2c(C#CC(C)(C)O)nc(O[C@@H](CN)c3ccccc3)cc21	11.6	-0.28	5.21	-5.77	6.16	0.17	1.12	-1.56	-0.33	0.28	1.13	3.54	28.6	36.1	79.8	-2.74	-0.29	2.74	1.49	0.32
NS(=O)(=O)c1ccc(-c2ccc3c(NC(=O)C4CC4)n[nH]c3c2)cc1	-0.03	1.35	2.53	2.31	7.63	7.91	6	3.47	5.72	0.67	-0.07	1.76	6.23	0.3	1.37	-1.65	3.53	2.16	-4.76	3.34
COc1cccc(COc2cc(-n3cnc4ccccc43)sc2C(N)=O)c1	3.72	0.11	0.56	-3.37	-0.23	-0.92	3.02	-1.31	0.24	-1.48	1.25	1.93	1.54	-2.33	-0.83	-1.3	-4.17	-9.33	-0.53	-0.84
Nc1nonc1-c1nc2cnccc2n1C1CCCCC1	1.83	-2.28	-1.92	-7.32	-4.22	-6.69	-0.47	-2.79	-2.23	-1.75	-1.15	-0.56	6.63	-1	4.33	-0.01	4.32	3.29	6.77	-1.27

Source: ChEMBL document CHEMBL1961873, “Compounds: GSK PKIS; Assays: Nanosyn kinase panel” (2012)
